Reference: PubChem BioAssay (NCI)
The panel holds about 79,000 compounds, 15% with a hit somewhere; the sample as a whole holds those more often. Activity calls are given as the source filed them. Cut-off read from the data, not from the text of the source: active = growth inhibition above about 70%; inactive = the rest.

What was measured:
[1] = NCI Yeast Anticancer Drug Screen. Data for the rad52 strain (AID 147);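 note: 0% = growth of vehicle-treated control cultures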; conditions: S. cerevisiae rad52 mutant growth inhibition, stronger effect = higher value
In short: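 Compounds are applied to a genetically defined yeast strain lacking normal DNA damage repair, and inhibition of growth is expressed relative to cultures given vehicle only.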

[2] = NCI Yeast Anticancer Drug Screen. Data for the wt1 strain (AID 149);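 note: 0% = growth of vehicle-treated wt1 cultures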; conditions: S. cerevisiae wt1 strain (SPY 50644) growth inhibition, stronger effect = higher value
In short: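 Measured: growth of wt1 yeast under compound versus vehicle treatment, reported as inhibition.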

[3] = NCI Yeast Anticancer Drug Screen. Data for the rad50EPP+ strain (AID 151);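 note: 0% = growth of vehicle-treated control cultures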; conditions: S. cerevisiae rad50 mutant strain, stronger effect = higher value
In short: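 Compounds were applied to the rad50EPP+ yeast strain, which bears a defined DNA repair alteration, and growth inhibition was determined relative to vehicle-treated cultures.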

[4] = NCI Yeast Anticancer Drug Screen. Data for the mgt1 strain (AID 153); conditions: S. cerevisiae mgt1 mutant growth inhibition, stronger effect = higher value
In short: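 Strain: mgt1 yeast, one of a set carrying defined DNA damage repair or cell cycle control alterations. Compound-treated growth compared with vehicle.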

[5] = NCI Yeast Anticancer Drug Screen. Data for the rad50 strain (AID 155);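 note: 0% = growth of vehicle-only cultures of the same strain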; conditions: S. cerevisiae rad50 strain growth inhibition, stronger effect = higher value
In short: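 Growth of the mutant yeast was measured after compound exposure and referenced to vehicle-treated cultures.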

[6] = NCI Yeast Anticancer Drug Screen. Data for the mec2-1 strain (AID 157); conditions: S. cerevisiae mec2-1 strain, stronger effect = higher value
In short: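 Strain: mec2-1 (DNA repair/cell cycle alteration). Compound exposure, then growth measured; inhibition expressed relative to vehicle.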

[7] = NCI Yeast Anticancer Drug Screen. Data for the rad14 strain (AID 159);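 note: 0% = growth of vehicle-treated control cultures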; conditions: S. cerevisiae rad14 strain growth inhibition, stronger effect = higher value
In short: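 Here, inhibition of yeast growth was measured after compound exposure, using a strain with a genetic defect in DNA damage repair and vehicle-treated cultures as the reference.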

[8] = NCI Yeast Anticancer Drug Screen. Data for the cln2 rad14 strain (AID 165);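 note: 0% = growth equal to vehicle treated cultures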; conditions: S. cerevisiae cln2 rad14 strain, stronger effect = higher value
In short: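 Compounds are applied to the cln2 rad14 yeast strain, and growth is then compared with that of vehicle-treated cultures to give inhibition.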

[9] = NCI Yeast Anticancer Drug Screen. Data for the bub3 strain (AID 167); conditions: S. cerevisiae bub3 mutant strain, stronger effect = higher value
In short: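 Whole-cell yeast assay. The mutant strain was incubated with compounds, and growth inhibition was determined by comparison with vehicle-treated cells.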

[10] = NCI Yeast Anticancer Drug Screen. Data for the wt2 strain (AID 169);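 note: 0% = growth of vehicle-treated yeast cultures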; conditions: S. cerevisiae wt2 strain growth inhibition, stronger effect = higher value
In short: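 This strain belongs to a panel of yeast strains with defined genetic alterations in DNA damage repair or cell cycle control. Compounds are applied, and growth inhibition is measured against vehicle-treated cultures.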

[11] = NCI Yeast Anticancer Drug Screen. Data for the sgs1 strain (AID 173);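 note: 0% = growth of vehicle-only control cultures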; conditions: S. cerevisiae sgs1 mutant, stronger effect = higher value
In short: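 Growth of a yeast strain bearing a defined genetic alteration is measured after compound treatment. Inhibition is expressed relative to vehicle-only controls.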

[12] = NCI Yeast Anticancer Drug Screen. Data for the mlh1 rad18 strain (AID 175); conditions: S. cerevisiae mlh1 rad18 strain growth inhibition, stronger effect = higher value
In short: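 Read-out is yeast growth inhibition, calculated against vehicle-only controls. The compound was applied to a strain engineered with DNA damage repair alterations.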

[13] = NCI Yeast Anticancer Drug Screen. Data for the rad18 strain (AID 177); conditions: S. cerevisiae rad18 mutant growth inhibition, stronger effect = higher value
In short: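 Growth of the mutant yeast strain after compound exposure, normalised to vehicle-only cultures.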

[14] = NCI Yeast Anticancer Drug Screen. Data for the sgs1 mgt1 strain (AID 161);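 note: 0% = growth of cultures given vehicle only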; conditions: S. cerevisiae sgs1 mgt1 strain, stronger effect = higher value
In short: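 Read-out: growth inhibition vs vehicle controls. Cells: mutant yeast strain deficient in DNA damage repair.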

[15] = at 5.0 µM (retest, dose inferred, filed as 0.5)
[16] = at 50.0 µM (retest, dose inferred, filed as 5.0)

Measured: growth inhibition

O=Cc1cccc2ccc3ccccc3c12
active: [1]; at 100.0 µM 98% | [3]; at 33.0 µM 77% | [3]; at 100.0 µM 95% | [4]; at 100.0 µM 98% | [5]; at 33.0 µM 94% | [5]; [16] 89% | [5]; at 50.0 µM 99.3% | [5]; at 100.0 µM 97% | [6]; at 50.0 µM 99.5% | [6]; at 100.0 µM 96% | [7]; at 33.0 µM 71% | [7]; at 100.0 µM 99% | [8]; at 50.0 µM 98.7% | [9]; [16] 81% | [9]; at 50.0 µM 98.7% | [9]; at 100.0 µM 97% | [10]; at 100.0 µM 80% | [11]; at 100.0 µM 99% | [12]; [16] 82% | [12]; at 50.0 µM 98.8% | [13]; at 100.0 µM 98%
inactive: [1]; at 1.2 µM -6% | [1]; at 3.7 µM 0% | [1]; at 11.0 µM 7% | [1]; at 33.0 µM 62% | [2]; at 1.2 µM -6% | [2]; at 3.7 µM -5% | [2]; at 11.0 µM -8% | [2]; at 33.0 µM 7% | [2]; at 100.0 µM 52% | [3]; at 1.2 µM 5% | [3]; at 3.7 µM 15% | [3]; at 11.0 µM 36% | [4]; at 1.2 µM -2% | [4]; at 3.7 µM -4% | [4]; at 11.0 µM -3% | [4]; at 33.0 µM 32% | [5]; at 1.2 µM -7% | [5]; at 3.7 µM -12% | [5]; [15] -102% | [5]; at 11.0 µM 12% | [6]; at 1.2 µM -1% | [6]; at 3.7 µM -1% | [6]; [15] -45% | [6]; at 11.0 µM 1% | [6]; at 33.0 µM 1% | [6]; [16] 41% | [7]; at 1.2 µM -1% | [7]; at 3.7 µM 1% | [7]; at 11.0 µM 9% | [8]; [15] -52% | [8]; [16] 2% | [9]; at 1.2 µM -7% | [9]; at 3.7 µM -4% | [9]; [15] -54% | [9]; at 11.0 µM -3% | [9]; at 33.0 µM 4% | [10]; at 1.2 µM -2% | [10]; at 3.7 µM -2% | [10]; at 11.0 µM -3% | [10]; at 33.0 µM 26% | [11]; at 1.2 µM -1% | [11]; at 3.7 µM -2% | [11]; at 11.0 µM 4% | [11]; at 33.0 µM 57% | [12]; [15] -91% | [13]; at 1.2 µM -6% | [13]; at 3.7 µM -2% | [13]; at 11.0 µM 6% | [13]; at 33.0 µM 43%

O=C(NNc1ccnc2cc(Cl)ccc12)/C(=C\c1ccccc1Cl)NC(=O)c1ccccc1
active: [3]; at 11.0 µM 91% | [3]; at 33.0 µM 95% | [3]; at 100.0 µM 89% | [5]; at 50.0 µM 86.1% | [14]; at 50.0 µM 73% | [9]; at 33.0 µM 76% | [9]; [16] 80% | [9]; at 50.0 µM 85.8% | [9]; at 100.0 µM 76%
inactive: [1]; at 1.2 µM 15% | [1]; at 3.7 µM 11% | [1]; at 11.0 µM 40% | [1]; at 33.0 µM 38% | [1]; at 100.0 µM 38% | [2]; at 1.2 µM -80% | [2]; at 3.7 µM -1% | [2]; at 11.0 µM 6% | [2]; at 33.0 µM 21% | [2]; at 100.0 µM 28% | [3]; at 1.2 µM 17% | [3]; at 3.7 µM 55% | [4]; at 1.2 µM 2% | [4]; at 3.7 µM 23% | [4]; at 11.0 µM 32% | [4]; at 33.0 µM 61% | [4]; at 100.0 µM 62% | [5]; at 1.2 µM -1% | [5]; at 3.7 µM 4% | [5]; [15] -11% | [5]; at 11.0 µM 14% | [5]; at 33.0 µM 33% | [5]; [16] -18% | [5]; at 100.0 µM 30% | [6]; at 1.2 µM -5% | [6]; at 3.7 µM -1% | [6]; [15] -16% | [6]; at 11.0 µM -1% | [6]; at 33.0 µM 20% | [6]; [16] -30% | [6]; at 50.0 µM 39.6% | [6]; at 100.0 µM 14% | [7]; at 1.2 µM -2% | [7]; at 3.7 µM 1% | [7]; at 11.0 µM 1% | [7]; at 33.0 µM 3% | [7]; at 100.0 µM 0% | [14]; [15] -8% | [14]; [16] -37% | [8]; [15] 8% | [8]; [16] 22% | [8]; at 50.0 µM 55.4% | [9]; at 1.2 µM 0% | [9]; at 3.7 µM 14% | [9]; [15] 5% | [9]; at 11.0 µM 50% | [10]; at 1.2 µM 4% | [10]; at 3.7 µM 28% | [10]; at 11.0 µM 45% | [10]; at 33.0 µM 38% | [10]; at 100.0 µM 31%
